CR mimetic SO = caloric restriction mimetics inhibiting age-related superoxide in yeast | actives 0.18% (n = 330,000) | superoxide response (% of plate mean), % at 10 µM | S. cerevisiae aged cells, superoxide DHE fluorescence; hits give low values;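 active means superoxide response under a set limit, about three screen SD below normal, cut at about 65% in these data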;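 further: yeast aged for seven days with compound at 30 °C before DHE staining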
VLA-4 inh = inhibition in a human VLA-4 binding assay. P13612. VLA-4 expressing cells, ligand binding flow cytometry. inhibition, % (about 7 µM as worked out from the volumes in the protocol). actives 0.2% (n = 330,000). AID 2557; in the data active means inhibition above about 50%
ABCB6 inh MLPCN = human ABCB6 transporter inhibition. actives 0.19% (n = 360,000). AID 602162. fluorescence ratio to DMSO, % at 10 µM. Q9NP58. K562-ABCB6 porphyrin accumulation, flow cytometry, 1 h; hits give low values;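 active means fluorescence ratio to DMSO below 75%, the collection mean minus 3 SD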;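 further: signal is porphyrin accumulated inside mitochondria; lower ratio means ABCB6 inhibition with less porphyrin fluorescence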
SKN-1 inh = inhibitors of C. elegans SKN-1. C. elegans VP596 Pgst-4::GFP/RFP ratio, acrylamide-induced, 24 h. inhibition, % at 21.8 µM. actives 0.49% (n = 360,000). AID 624304;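 active means interference check ratio from 0.5 to 1.5 plus GFP to RFP signal ratio inhibition reaching or exceeding a fixed threshold, cut at about 30% in these data, passing the limit was not always enough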
Platelet DG rel = platelet dense granule release activity; actives 0.22% (n = 300,000); inhibition, %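 (compounds screened at 7.5 µM in platelet-rich plasma)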; AID 1663; human platelet-rich plasma, SFLLRN dense granule ATP release, luminescence;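 active means mean replicate score, as percent of positive control, at or above 50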
ABCB6 blocker 1 = inhibitors of human ABC transporter ABCB6. shares compounds with ABCB6 inh MLPCN. K562-ABCB6 porphyrin accumulation, flow cytometry, 1 h; hits give low values. ratio response (% of DMSO), % at 10 µM. 700 tested, under 10 active;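 active means repeat-averaged ratio response below 75% of DMSO, the collection mean minus 3 SD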;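 further: median porphyrin fluorescence at 575 nm with 488 nm excitation from mitochondria; lower ratio means less porphyrin signal so ABCB6 inhibition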
Large screens that a line does not name were inactive (follow-up assays come after a bar, where shown). Compounds with a hit are over-represented: about 1.2% of the library has one in this group of screens.

COCCN1C[C@@H](CO)O[C@@H](n2cnc3c(NCCO)ncnc32)C1	none (no result: CR mimetic SO, VLA-4 inh, Platelet DG rel)
CCC(=O)N1CCC1(C)C(=O)Nc1ccc(Cl)c(Cl)c1 (stereo unspecified)	none (no result: CR mimetic SO, VLA-4 inh, Platelet DG rel)
CN(C)C(=O)c1cn(-c2ccccc2)nc1-c1cc2ccccc2o1	ABCB6 inh MLPCN 35 | ABCB6 blocker 1 inactive
ClN=C1C=CC=CC1=NCl	none (no result: CR mimetic SO, VLA-4 inh, Platelet DG rel)
Cc1ccc(C(=O)N2CCN(c3ccccc3F)CC2)cc1NC1=NC2CS(=O)(=O)CC2S1 (stereo unspecified)	none
CCN(CC)c1ccc2nc3ccc(N)cc3[n+](-c3ccccc3)c2c1	none (no result: CR mimetic SO, VLA-4 inh, Platelet DG rel)
CCOC(=O)N1CCN(CC(=O)Nc2ccc(C)cc2)CC1	ABCB6 inh MLPCN 72 | ABCB6 blocker 1 inactive
O=C(Nc1cccc2cccnc12)c1ccc2c(c1)OCCO2	ABCB6 inh MLPCN 43 | ABCB6 blocker 1 inactive
O=C(NCc1cccc(C(F)(F)F)c1)C1C(=O)Nc2ccccc2C(=O)N1C1CCCC1 (stereo unspecified)	none (no result: CR mimetic SO, VLA-4 inh, ABCB6 inh MLPCN, Platelet DG rel)
O=C(CCNS(=O)(=O)c1ccc(Br)cc1)NCc1ccc2c(c1)OCO2	ABCB6 inh MLPCN 62 | ABCB6 blocker 1 inactive
COc1ccc(C(C)NC(=O)C2CCN(CCOc3ccc(Cl)cc3Cl)CC2)cc1OC (stereo unspecified)	none (no result: CR mimetic SO, VLA-4 inh, Platelet DG rel)
Fc1ccc(CNc2ncnc3cc(Cl)ccc23)cc1	ABCB6 inh MLPCN 9.0 | ABCB6 blocker 1 inactive
CCOC(=O)c1ccccc1NC(=O)CSc1nnc(Cc2cccn2C)n1-c1ccc(F)cc1	ABCB6 inh MLPCN 65 | ABCB6 blocker 1 inactive
COC(=O)[C@@H](NC(=O)Nc1ccc(S(N)(=O)=O)cc1)C(C)C	ABCB6 inh MLPCN 71 | ABCB6 blocker 1 inactive
Cc1ccc(C)c(N(CC(=O)N2CCCCCC2)S(C)(=O)=O)c1	none
c1ccc(-c2ccc3ccccc3n2)cc1	none
CCNC(=O)C1CCCN(C(=O)c2cccc(OC(F)(F)F)c2)CC1 (stereo unspecified)	none (no result: CR mimetic SO, VLA-4 inh, Platelet DG rel)
CCCCNC(=O)C1(C)CCCCN1C(=O)c1c(Cl)cccc1Cl (stereo unspecified)	none (no result: CR mimetic SO, VLA-4 inh, Platelet DG rel)
O=C(Nc1ccc(-n2nncc2-c2ccco2)cc1)c1cccc(F)c1	ABCB6 inh MLPCN 58 | ABCB6 blocker 1 inactive
CS(=O)(=O)Nc1ccccc1-c1cccc2nccn12	ABCB6 inh MLPCN 68 (no result: CR mimetic SO, VLA-4 inh, Platelet DG rel) | ABCB6 blocker 1 inactive
Cc1ccc([C@H]2N[C@]3(CCCN(Cc4ccc(Br)cc4)C3=O)[C@H]3C(=O)N(C)C(=O)[C@@H]23)cc1	none (no result: CR mimetic SO, VLA-4 inh, Platelet DG rel)
CCOC(=O)N1CCN(S(=O)(=O)c2ccc(C(=O)Nc3sc4c(c3C(N)=O)CCN(CC)C4)cc2)CC1	ABCB6 inh MLPCN 73 | ABCB6 blocker 1 inactive
Cc1ccc(-c2nn3c(C)nnc3c3ccccc23)cc1S(=O)(=O)N(C)CCO	none
COc1cccc(-c2cccc(-c3nc(C(=O)NCCCN4CCOCC4)cc4c3[C@H](CCO)N(S(=O)C(C)(C)C)C4)c2)c1 (stereo partly specified)	none (no result: CR mimetic SO, VLA-4 inh, Platelet DG rel)
O=C(Nc1cccc(Oc2ccccc2)c1)C1Cc2c(-c3ccco3)ccnc2O1 (stereo unspecified)	ABCB6 inh MLPCN 69 (no result: CR mimetic SO, VLA-4 inh, Platelet DG rel) | ABCB6 blocker 1 inactive
CCCCCC(O)(c1ccccc1)C(CN1CCOCC1)c1ccccc1 (stereo unspecified)	ABCB6 inh MLPCN 72 | ABCB6 blocker 1 inactive
CN(C)c1ccc2c(c1)Sc1cc(N(C)C)ccc1N2C(=O)c1ccccc1	ABCB6 inh MLPCN 73 | ABCB6 blocker 1 inactive
Cc1ccc2nc(-c3ccccn3)c(N)n2c1	none (no result: CR mimetic SO, VLA-4 inh, Platelet DG rel)
CCN(CC)CCC12CC(C)OC1=Nc1ccccc1NC2=O (stereo unspecified)	none (no result: CR mimetic SO, VLA-4 inh, Platelet DG rel)
NC(Cc1ccc(C(F)(F)F)cc1)c1csc(Nc2ccc(S(N)(=O)=O)cc2)n1 (stereo unspecified)	none (no result: CR mimetic SO, VLA-4 inh, Platelet DG rel)
CC1(C(=O)O)CCN1C(=O)c1cccnc1Oc1ccccc1 (stereo unspecified)	none (no result: CR mimetic SO, VLA-4 inh, Platelet DG rel)
CC1(C(=O)NS(=O)(=O)c2ccccc2C(F)(F)F)CCN1C(=O)C1CCCCC1 (stereo unspecified)	ABCB6 inh MLPCN 62 (no result: CR mimetic SO, VLA-4 inh, Platelet DG rel) | ABCB6 blocker 1 inactive
CC1=C(C(=O)N2CCCCCC2)CC(CC(=O)NC2CCCC2)C(=O)N1Cc1ccccc1 (stereo unspecified)	none (no result: CR mimetic SO, VLA-4 inh, Platelet DG rel)
O=C(O)C(Cc1ccccc1)NS(=O)(=O)c1ccc2c(c1)OCCO2 (stereo unspecified)	ABCB6 inh MLPCN 68 | ABCB6 blocker 1 inactive
COc1ccc(S(=O)(=O)N2CCN(C)CC2)cc1Br	none
Cc1ccc(Cc2c(-c3ccc(Cl)cc3)nc3c(C)cc(Br)cn23)cc1	none (no result: CR mimetic SO, VLA-4 inh, Platelet DG rel)
CC(C)(C(=O)N1CCC1(C)C(=O)NS(=O)(=O)c1cccc(Cl)c1)c1ccccc1 (stereo unspecified)	none (no result: CR mimetic SO, VLA-4 inh, Platelet DG rel) | ABCB6 blocker 1 inactive
Cc1cc2c(cc1C)-c1nnnn1C(N1CCC(Cc3ccccc3)CC1)C(=O)N2 (stereo unspecified)	none (no result: CR mimetic SO, VLA-4 inh, ABCB6 inh MLPCN, Platelet DG rel)
CC(=O)Nc1cccc(-c2ccnc3c2CC(C)(C(=O)NCc2ccc(F)c(F)c2)O3)c1 (stereo unspecified)	none (no result: CR mimetic SO, VLA-4 inh, Platelet DG rel)
CCCc1nc2ccc(NC(=O)c3cccs3)cc2c(=O)n1Cc1ccc(Cl)cc1	ABCB6 inh MLPCN 73 | ABCB6 blocker 1 inactive
Cc1c(C(=O)NCc2ccc(C(C)C)cc2)sc(=O)n1Cc1ccc(S(=O)(=O)N(C)C)cc1	none (no result: CR mimetic SO, VLA-4 inh, Platelet DG rel)
Cc1cc(C)c(S(=O)(=O)c2ccccc2Cl)c(Cl)n1	none
O=c1cc(CO)oc(CN2CCN(c3cccc(C(F)(F)F)c3)CC2)c1O	none
COC(=O)CN1C(=S)N(c2ccc(OC)cc2)C(=O)/C1=C/c1ccc(OC)cc1	none
O=C(NCc1ccccc1Cl)c1ccc2ccccc2n1	none
O=C(c1ccco1)N1CCC(c2nc3c(nnn3Cc3ccc(F)cc3)c(=O)[nH]2)CC1	none | ABCB6 blocker 1 inactive
CC(=O)c1cccc(-c2ccnc3c2CC(C(=O)Nc2cccc(N(C)C)c2)O3)c1 (stereo unspecified)	none (no result: CR mimetic SO, VLA-4 inh, Platelet DG rel) | ABCB6 blocker 1 inactive
CC(=O)c1cccc(-c2ccnc3c2CC(C(=O)Nc2cccc(Oc4ccccc4)c2)O3)c1 (stereo unspecified)	none (no result: CR mimetic SO, VLA-4 inh, Platelet DG rel) | ABCB6 blocker 1 inactive
CCOC(=O)C1CCCN(C(=O)c2cn(C)c3ccc(S(=O)(=O)N4CCCC4)cc3c2=O)C1 (stereo unspecified)	ABCB6 inh MLPCN 57 (no result: Platelet DG rel) | ABCB6 blocker 1 inactive
CCOc1cc(CNc2ncnc3nc[nH]c23)ccc1OC	ABCB6 inh MLPCN 73 | ABCB6 blocker 1 inactive
COc1ccc(-c2ccccc2)cc1NC(=O)C1(C)CCN1C(=O)C(C)C (stereo unspecified)	none (no result: CR mimetic SO, VLA-4 inh, Platelet DG rel)
Cc1ccc(S(=O)(=O)N2[C@@H](c3ccc(Cl)c(Cl)c3)C(C(=O)O)=C[C@H]2C(C)(C)C)cc1	none (no result: Platelet DG rel)
O=C(NCc1cccc(Cl)c1)c1ccc2ccccc2n1	ABCB6 inh MLPCN 70 | ABCB6 blocker 1 inactive
CCC(C)c1c(O)nc(SCC(=O)N2CCCCC2)[nH]c1=O (stereo unspecified)	ABCB6 inh MLPCN 52 | ABCB6 blocker 1 inactive
Cc1cc(Cl)c(OCCCCN2CCOCC2)c(Br)c1	none

Screening results (PubChem BioAssay)
